The values that follow come from PubChem BioAssay (EPA / NIEHS).

Usually AC50 stands for the concentration at which the activity in the assay is half-maximal.

Values joined by “and” are separate entries in the source; they are usually repeats but may differ in a detail not shown here. Identical values can stand only once. Inconclusive results are not listed. Active and inactive are the calls of the source. How the source made its calls: active means hit-call score of the fitted dose curve at least 0.9, where 1 is the maximum; inconclusive means response in the unintended direction; inactive means score below 0.9.

Sequence of Estrogen receptor (Homo sapiens) (P03372 whole entry, looked up, the tested form may be a part): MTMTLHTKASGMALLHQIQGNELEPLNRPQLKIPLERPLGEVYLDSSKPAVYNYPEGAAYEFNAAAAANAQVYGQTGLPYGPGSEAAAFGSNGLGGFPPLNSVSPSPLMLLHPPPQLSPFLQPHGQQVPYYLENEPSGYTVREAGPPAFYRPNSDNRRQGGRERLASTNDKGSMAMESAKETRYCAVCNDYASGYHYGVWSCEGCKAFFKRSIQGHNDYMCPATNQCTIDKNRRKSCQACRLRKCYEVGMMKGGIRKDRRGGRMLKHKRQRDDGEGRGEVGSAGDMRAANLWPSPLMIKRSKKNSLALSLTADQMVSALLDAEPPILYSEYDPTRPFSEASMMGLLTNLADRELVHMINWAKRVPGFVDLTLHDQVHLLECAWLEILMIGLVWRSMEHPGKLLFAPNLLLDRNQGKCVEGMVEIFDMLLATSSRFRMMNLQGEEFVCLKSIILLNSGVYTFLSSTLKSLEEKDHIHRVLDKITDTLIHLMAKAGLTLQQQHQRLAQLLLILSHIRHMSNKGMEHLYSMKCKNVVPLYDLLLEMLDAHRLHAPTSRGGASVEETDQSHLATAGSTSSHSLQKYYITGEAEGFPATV
Sequence of Nuclear receptor subfamily 1 group I member 3 (Homo sapiens) (Q14994 whole entry, looked up, the tested form may be a part): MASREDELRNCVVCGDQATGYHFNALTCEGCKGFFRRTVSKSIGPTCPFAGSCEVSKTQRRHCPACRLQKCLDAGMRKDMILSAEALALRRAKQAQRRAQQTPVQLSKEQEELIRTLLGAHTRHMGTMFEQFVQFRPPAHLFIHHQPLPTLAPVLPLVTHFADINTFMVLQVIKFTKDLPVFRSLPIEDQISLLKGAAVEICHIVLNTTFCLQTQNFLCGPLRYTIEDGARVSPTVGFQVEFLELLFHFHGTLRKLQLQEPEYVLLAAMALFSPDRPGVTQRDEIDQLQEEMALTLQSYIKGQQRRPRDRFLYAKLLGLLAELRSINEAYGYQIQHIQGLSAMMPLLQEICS
Sequence of Steroid hormone receptor ERR1 (Homo sapiens) (P11474 whole entry, looked up, the tested form may be a part): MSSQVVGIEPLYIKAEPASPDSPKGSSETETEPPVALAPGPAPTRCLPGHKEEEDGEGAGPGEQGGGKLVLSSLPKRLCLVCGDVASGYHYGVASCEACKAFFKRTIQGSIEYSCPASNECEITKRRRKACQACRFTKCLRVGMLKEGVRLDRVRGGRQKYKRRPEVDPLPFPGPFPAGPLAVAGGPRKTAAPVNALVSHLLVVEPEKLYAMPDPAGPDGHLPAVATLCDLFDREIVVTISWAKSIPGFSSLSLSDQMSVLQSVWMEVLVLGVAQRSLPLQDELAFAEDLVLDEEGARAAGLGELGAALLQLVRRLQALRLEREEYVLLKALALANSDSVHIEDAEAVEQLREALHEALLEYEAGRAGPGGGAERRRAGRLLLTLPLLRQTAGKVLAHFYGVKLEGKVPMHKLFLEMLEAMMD

One assay deals with Nuclear receptor subfamily 1 group I member 3 (Homo sapiens) (UniProt Q14994). In words: ATG_CAR_TRANS: Attagene TRANS-FACTORIAL HepG2 Assay for human Constitutive Androstane Receptor (CAR) (AID 2282969).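 Further: activators raise reporter mRNA above DMSO so AC50 marks induction.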 As to conditions: HepG2 Attagene TRANS-FACTORIAL CAR reporter. Summed up:
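Signal is reporter mRNA induction relative to DMSO, measured 24 h after dosing by RT-PCR with fluorescent primer extension and capillary electrophoresis. Human HepG2 liver cells carried transiently transfected chimeric NR-Gal4/GAL4-UAS reporter constructs.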
Take `O=S(=O)(O)C(F)(F)C(F)(F)C(F)(F)C(F)(F)C(F)(F)C(F)(F)C(F)(F)F`: the result was inactive.

`O=C(O)C(F)(F)C(F)(F)C(F)(F)F`: the compound was classed as inactive.

For `COC(OC(C)=O)c1ccccc1` (configuration not stated), the compound was called inactive.

On to `CCCCCCCCC(F)(F)C(F)(F)C(F)(F)C(F)(F)C(F)(F)C(F)(F)F`, for which the compound was called inactive.

Consider `FC(F)(F)C(F)(F)C(F)(F)CI`, for which the result was inactive.

Regarding `FC(F)(F)C(F)(F)C(F)(F)C(F)(F)C(F)(F)C(F)(F)C(F)(F)C(F)(F)F`, the result was inactive.

Consider `Oc1ccc(Nc2ccccc2)cc1`, for which the compound was classed as inactive.

Consider `CCCCCC=O`, for which the compound was called inactive.

Take `CC(CCl)OP(=O)(OC(C)CCl)OC(C)CCl` (configuration not stated): the call was inactive.

Consider `C=CC(F)(F)C(F)(F)C(F)(F)C(F)(F)C(F)(F)C(F)(F)C(F)(F)C(F)(F)C=C`, for which the compound was classed as inactive.

`O=S(=O)(OCCOC(F)(F)F)C(F)(F)F`: the compound was called inactive.

Another assay concerns the target Estrogen receptor (Homo sapiens) (UniProt P03372). The experiment in a line: ATG_ERa_TRANS: Attagene TRANS-FACTORIAL HepG2 Assay for human Estrogen Receptor alpha (ERa) (AID 2282970). As to conditions: HepG2 Attagene TRANS ERa GAL4 reporter, mRNA. In a few lines:
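One of 30 multiplexed endpoints from a HepG2 TRANS system, this one reports ERa-Gal4-driven reporter mRNA. Transcripts were quantified 24 hours post-dosing by fluorescent RT-PCR and capillary electrophoresis, with activity scored as induction over DMSO.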
With `O=P(O)(O)OCCC(F)(F)C(F)(F)C(F)(F)C(F)(F)C(F)(F)C(F)(F)F`, the AC50 was 10.4 µM (active).

In the case of `[Co]`, the concentration at half-maximal activity (AC50) is 32.5 µM (active).

For the compound `O=C(CC(=O)C(F)(F)C(F)(F)F)C(F)(F)F`, the call was inactive.

As to `O=C(O)C(F)(F)C(F)(F)C(F)(F)C(F)(F)C(F)(F)C(F)(F)C(F)(F)C(F)(F)Cl`, the AC50 is 27.2 µM (active) and 31.4 µM (active).

As for `FC(F)(F)C(F)(F)C(F)(F)C(F)(F)C(F)(F)C(F)(F)C(F)(F)Br`, the compound was classed as inactive.

On to `CCN(Cc1cccc(S(=O)(=O)O)c1)c1ccc(C(=C2C=CC(=[N+](CC)Cc3cccc(S(=O)(=O)O)c3)C=C2)c2ccc(O)cc2S(=O)(=O)[O-])cc1`, for which the result was inactive.

For the compound `O=C(O)C(F)(F)C(F)(F)F`, the outcome was inactive.

Consider `C#C[C@]1(O)CC[C@H]2[C@@H]3CCc4cc(OC)ccc4[C@H]3CC[C@@]21C`, for which the half-maximal activity concentration (AC50) was 0.00914 µM (active).

`OCCCC(F)(F)C(F)(F)C(F)(F)F`: the result was inactive.

Regarding `O=C(O)C(F)(F)C(F)(F)C(F)(F)C(F)(F)F`, the outcome was inactive.

Regarding `O=C(O)C(F)(F)C(F)(F)C(F)(F)C(F)(F)C(F)(F)C(F)(F)C(F)(F)C(F)(F)C(F)(F)C(F)(F)C(F)(F)C(F)(F)C(F)(F)F`, the result was inactive.

Turning to `O=C(O)C=C(C(F)(F)F)C(F)(F)F`, the outcome was inactive.

`O=S(=O)(O)c1ccc2ccccc2c1`: the outcome was inactive.

On to `CC/C=C\CCOC(=O)c1ccccc1`, for which the outcome was inactive.

For `CCCCOc1ccc(N)cc1`, the call was inactive.

For `CC(C)c1ccccc1N`, the outcome was inactive.

For the compound `CC/C=C\CCOC(C)=O`, the outcome was inactive.

Regarding `COC(=O)C1CCC(C(=O)OC)CC1` (configuration not stated), the result was inactive.

As to `FC(F)(F)C(F)(F)C(F)(F)C(F)(F)C(F)(F)C(F)(F)CCS`, the call was inactive.

With `O=C(O)C(F)(F)C(F)(F)C(F)(F)C(F)(F)C(F)(F)C(F)(F)C(F)(F)C(F)(F)C(F)(F)C(F)F`, the AC50 was 24.6 µM (active).

On to `c1ccc(B(c2ccccc2)c2ccccc2)cc1`, for which the concentration at half-maximal activity (AC50) is 5.7 µM (active).

Regarding `FC(F)(F)C(F)(F)C(F)(F)N(C(F)(F)C(F)(F)C(F)(F)F)C(F)(F)C(F)(F)C(F)(F)F`, the call was inactive.

For the compound `O=S(=O)(O)C(F)(F)C(F)(F)C(F)(F)C(F)(F)C(F)(F)C(F)(F)C(F)(F)F`, the half-maximal activity concentration (AC50) was 43.3 µM (active) and 58.7 µM (active).

On to `O=C(O)C(F)(F)C(F)(F)C(F)(F)F`, for which the AC50 was 108 µM (active).

Turning to `COC(OC(C)=O)c1ccccc1` (configuration not stated), the compound was called inactive.

`OCCCC(F)(F)C(F)(F)C(F)(F)C(F)(F)C(F)(F)C(F)(F)C(F)(F)F`: the AC50 was 13.7 µM (active) and 13.2 µM (active).

Consider `CCCCCCCCC(F)(F)C(F)(F)C(F)(F)C(F)(F)C(F)(F)C(F)(F)F`, for which the compound was classed as inactive.

As to `FC(F)(F)C(F)(F)C(F)(F)CI`, the result was inactive.

For `FC(F)(F)C(F)(F)C(F)(F)C(F)(F)C(F)(F)C(F)(F)C(F)(F)C(F)(F)F`, the result was inactive.

In the case of `Oc1ccc(Nc2ccccc2)cc1`, the half-maximal activity concentration (AC50) is 5.96 µM (active).

For `CCCCCC=O`, the outcome was inactive.

On to `CC(CCl)OP(=O)(OC(C)CCl)OC(C)CCl` (configuration not stated), for which the compound was called inactive.

On to `C=CC(F)(F)C(F)(F)C(F)(F)C(F)(F)C(F)(F)C(F)(F)C(F)(F)C(F)(F)C=C`, for which the AC50 is 2.76 µM (active).

`O=S(=O)(OCCOC(F)(F)F)C(F)(F)F`: the compound was classed as inactive.

Another assay addresses Steroid hormone receptor ERR1 (Homo sapiens) (UniProt P11474). The experiment in a line: ATG_ERRa_TRANS: Attagene TRANS-FACTORIAL HepG2 Assay for human Estrogen-Related Receptor alpha (ERRa) (AID 2282971). As to conditions: HepG2 Attagene TRANS reporter, ERRa transactivation. In a few lines: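 HepG2 cells transiently transfected with multiplexed GAL4-UAS reporter units reading chimeric ERRa-Gal4 activity; 24 h compound exposure. Reporter mRNA measured by RT-PCR, 6-FAM labelling, HpaI digest and capillary electrophoresis; gain of signal fitted versus DMSO baseline.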
For the compound `O=P(O)(O)OCCC(F)(F)C(F)(F)C(F)(F)C(F)(F)C(F)(F)C(F)(F)F`, the call was inactive.

Regarding `[Co]`, the compound was called inactive.

For `O=C(CC(=O)C(F)(F)C(F)(F)F)C(F)(F)F`, the compound was called inactive.

For `FC(F)(F)C(F)(F)C(F)(F)C(F)(F)C(F)(F)C(F)(F)C(F)(F)Br`, the compound was called inactive.

`CCN(Cc1cccc(S(=O)(=O)O)c1)c1ccc(C(=C2C=CC(=[N+](CC)Cc3cccc(S(=O)(=O)O)c3)C=C2)c2ccc(O)cc2S(=O)(=O)[O-])cc1`: the compound was called inactive.

Turning to `O=C(O)C(F)(F)C(F)(F)F`, the call was inactive.

In the case of `C#C[C@]1(O)CC[C@H]2[C@@H]3CCc4cc(OC)ccc4[C@H]3CC[C@@]21C`, the call was inactive.

Take `OCCCC(F)(F)C(F)(F)C(F)(F)F`: the result was inactive.

With `O=C(O)C(F)(F)C(F)(F)C(F)(F)C(F)(F)F`, the result was inactive.

For the compound `O=C(O)C(F)(F)C(F)(F)C(F)(F)C(F)(F)C(F)(F)C(F)(F)C(F)(F)C(F)(F)C(F)(F)C(F)(F)C(F)(F)C(F)(F)C(F)(F)F`, the compound was called inactive.

Regarding `O=C(O)C=C(C(F)(F)F)C(F)(F)F`, the compound was classed as inactive.

On to `CC/C=C\CCOC(=O)c1ccccc1`, for which the compound was called inactive.

With `CCCCOc1ccc(N)cc1`, the compound was classed as inactive.

Take `CC(C)c1ccccc1N`: the outcome was inactive.

For `CC/C=C\CCOC(C)=O`, the call was inactive.

With `COC(=O)C1CCC(C(=O)OC)CC1` (configuration not stated), the result was inactive.

For the compound `FC(F)(F)C(F)(F)C(F)(F)C(F)(F)C(F)(F)C(F)(F)CCS`, the result was inactive.

Take `O=C(O)C(F)(F)C(F)(F)C(F)(F)C(F)(F)C(F)(F)C(F)(F)C(F)(F)C(F)(F)C(F)(F)C(F)F`: the call was inactive.

For the compound `c1ccc(B(c2ccccc2)c2ccccc2)cc1`, the compound was called inactive.

As to `FC(F)(F)C(F)(F)C(F)(F)N(C(F)(F)C(F)(F)C(F)(F)F)C(F)(F)C(F)(F)C(F)(F)F`, the outcome was inactive.

For the compound `O=S(=O)(O)C(F)(F)C(F)(F)C(F)(F)C(F)(F)C(F)(F)C(F)(F)C(F)(F)F`, the call was inactive.

Regarding `O=C(O)C(F)(F)C(F)(F)C(F)(F)F`, the compound was classed as inactive.

With `COC(OC(C)=O)c1ccccc1` (configuration not stated), the compound was classed as inactive.

Take `OCCCC(F)(F)C(F)(F)C(F)(F)C(F)(F)C(F)(F)C(F)(F)C(F)(F)F`: the outcome was inactive.

As to `CCCCCCCCC(F)(F)C(F)(F)C(F)(F)C(F)(F)C(F)(F)C(F)(F)F`, the call was inactive.

Take `FC(F)(F)C(F)(F)C(F)(F)CI`: the call was inactive.

Regarding `FC(F)(F)C(F)(F)C(F)(F)C(F)(F)C(F)(F)C(F)(F)C(F)(F)C(F)(F)F`, the compound was called inactive.

`Oc1ccc(Nc2ccccc2)cc1`: the compound was classed as inactive.

With `CCCCCC=O`, the compound was called inactive.

Take `CC(CCl)OP(=O)(OC(C)CCl)OC(C)CCl` (configuration not stated): the outcome was inactive.

In the case of `C=CC(F)(F)C(F)(F)C(F)(F)C(F)(F)C(F)(F)C(F)(F)C(F)(F)C(F)(F)C=C`, the outcome was inactive.

With `O=S(=O)(OCCOC(F)(F)F)C(F)(F)F`, the outcome was inactive.
